Here are results for one sequence from paper PMC7862700, “An all-to-all approach to the identification of sequence-specific readers for epigenetic DNA modifications on cytosine”.

Holding throughout (experiment): DAPPL (digital affinity profiling via proximity ligation, sequencing); 10 mM Tris-HCl pH 7.5, 50 mM NaCl, 1 mM DTT, 4% glycerol, room temperature, 30 min; GST-TFs on glutathione beads, 16-mer random dsDNA library, 0.1% formaldehyde crosslink after washing; high values mean tight binding
Conditions in all cases: protein: recombinant; tags: N-terminal GST; dsDNA, one strand shown

The target in one assay is T1, ELK4 (Homo sapiens, UniProt P28324-2 1-405).
T1 sequence: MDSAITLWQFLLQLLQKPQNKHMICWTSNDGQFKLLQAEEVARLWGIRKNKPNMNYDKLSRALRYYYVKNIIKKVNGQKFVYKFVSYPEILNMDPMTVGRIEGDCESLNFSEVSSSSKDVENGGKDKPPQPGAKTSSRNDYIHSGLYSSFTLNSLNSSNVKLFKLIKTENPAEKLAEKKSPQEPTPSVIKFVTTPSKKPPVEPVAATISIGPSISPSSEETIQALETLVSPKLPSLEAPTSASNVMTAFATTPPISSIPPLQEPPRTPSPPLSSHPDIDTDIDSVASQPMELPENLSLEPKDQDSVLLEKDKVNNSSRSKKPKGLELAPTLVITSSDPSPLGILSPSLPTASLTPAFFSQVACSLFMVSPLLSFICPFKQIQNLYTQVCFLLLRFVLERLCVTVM
Put shortly:
(§1)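 Beads coated with glutathione captured GST-fused human transcription factors that had been expressed in yeast, and the factors were then given DNA barcodes and pooled with a tag-only sample. The pools were incubated with 200 nmole of a random double-stranded 16-mer DNA library in Tris/NaCl/DTT/glycerol buffer for 30 min at room temperature, washed, crosslinked with 0.1% formaldehyde and proximity-ligated with BsaI/T4 ligase at 37 °C for 1 h. PCR amplification and Illumina NextSeq500 sequencing came last. Binding signal is each hexamer's read frequency for a factor divided by its frequency for the tag-only sample.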

Another assay deals with T2, ETV2 (Homo sapiens, UniProt O00321 1-342).
T2 sequence: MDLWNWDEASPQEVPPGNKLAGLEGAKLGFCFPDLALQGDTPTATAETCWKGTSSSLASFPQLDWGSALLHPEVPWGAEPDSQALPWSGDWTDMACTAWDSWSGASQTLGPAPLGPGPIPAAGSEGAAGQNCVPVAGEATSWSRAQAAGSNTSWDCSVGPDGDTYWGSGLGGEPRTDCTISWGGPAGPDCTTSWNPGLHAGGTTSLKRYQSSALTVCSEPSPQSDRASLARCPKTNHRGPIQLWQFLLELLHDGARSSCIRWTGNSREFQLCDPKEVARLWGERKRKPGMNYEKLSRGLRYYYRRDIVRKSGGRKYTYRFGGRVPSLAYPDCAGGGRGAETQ
Put shortly:
as §1

A further assay has as its target ETV1 (Homo sapiens, UniProt P50549 1-477). Summed up:
as §1

The target of a further assay is T3, ERF (Homo sapiens, UniProt P50548 1-548).
T3 sequence: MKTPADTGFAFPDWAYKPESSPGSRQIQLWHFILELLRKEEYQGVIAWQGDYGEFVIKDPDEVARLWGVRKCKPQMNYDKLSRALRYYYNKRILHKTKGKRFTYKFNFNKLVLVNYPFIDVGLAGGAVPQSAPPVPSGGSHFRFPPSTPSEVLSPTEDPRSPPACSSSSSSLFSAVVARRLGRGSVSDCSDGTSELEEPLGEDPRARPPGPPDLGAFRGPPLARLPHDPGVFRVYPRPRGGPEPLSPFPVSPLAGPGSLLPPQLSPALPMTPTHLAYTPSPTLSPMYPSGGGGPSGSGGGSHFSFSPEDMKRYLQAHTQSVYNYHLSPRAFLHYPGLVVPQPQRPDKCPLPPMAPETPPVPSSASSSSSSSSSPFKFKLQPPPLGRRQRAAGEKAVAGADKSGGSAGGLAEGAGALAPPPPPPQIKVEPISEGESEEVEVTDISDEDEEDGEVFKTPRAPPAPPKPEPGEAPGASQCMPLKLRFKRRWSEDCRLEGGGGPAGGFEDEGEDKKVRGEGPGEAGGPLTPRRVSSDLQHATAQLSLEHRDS
Put shortly: as §1

The target in another assay is T4, ETV3L (Homo sapiens, UniProt Q6ZN32 1-361).
T4 sequence: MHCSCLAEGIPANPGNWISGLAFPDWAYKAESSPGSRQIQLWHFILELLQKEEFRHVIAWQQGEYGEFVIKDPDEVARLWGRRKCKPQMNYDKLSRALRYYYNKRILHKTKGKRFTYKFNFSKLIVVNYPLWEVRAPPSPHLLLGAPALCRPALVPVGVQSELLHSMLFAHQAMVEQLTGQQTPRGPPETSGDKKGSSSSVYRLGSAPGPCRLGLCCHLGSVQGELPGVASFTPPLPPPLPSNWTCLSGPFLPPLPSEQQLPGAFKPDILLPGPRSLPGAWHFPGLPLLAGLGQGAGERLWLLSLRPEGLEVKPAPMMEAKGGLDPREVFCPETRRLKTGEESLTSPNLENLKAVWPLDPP
Summed up: as §1

The target of another assay is T5, ETS2 (Homo sapiens, UniProt P15036 1-469).
T5 sequence: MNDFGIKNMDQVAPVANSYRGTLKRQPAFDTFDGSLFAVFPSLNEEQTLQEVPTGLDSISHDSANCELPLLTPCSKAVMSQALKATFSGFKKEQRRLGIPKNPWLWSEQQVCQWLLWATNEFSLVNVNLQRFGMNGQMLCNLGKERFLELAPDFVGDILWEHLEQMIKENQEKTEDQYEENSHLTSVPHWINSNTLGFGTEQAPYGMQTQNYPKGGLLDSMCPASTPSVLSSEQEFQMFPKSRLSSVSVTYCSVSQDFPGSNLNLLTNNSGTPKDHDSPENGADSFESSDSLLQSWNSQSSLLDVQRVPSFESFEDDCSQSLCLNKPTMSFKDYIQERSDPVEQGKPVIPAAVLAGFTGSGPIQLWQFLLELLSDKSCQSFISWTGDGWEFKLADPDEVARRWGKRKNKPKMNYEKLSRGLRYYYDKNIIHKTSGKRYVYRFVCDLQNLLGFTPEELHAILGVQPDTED
Summed up: as §1

A further assay addresses T6, SPDEF (Homo sapiens, UniProt O95238 1-335).
T6 sequence: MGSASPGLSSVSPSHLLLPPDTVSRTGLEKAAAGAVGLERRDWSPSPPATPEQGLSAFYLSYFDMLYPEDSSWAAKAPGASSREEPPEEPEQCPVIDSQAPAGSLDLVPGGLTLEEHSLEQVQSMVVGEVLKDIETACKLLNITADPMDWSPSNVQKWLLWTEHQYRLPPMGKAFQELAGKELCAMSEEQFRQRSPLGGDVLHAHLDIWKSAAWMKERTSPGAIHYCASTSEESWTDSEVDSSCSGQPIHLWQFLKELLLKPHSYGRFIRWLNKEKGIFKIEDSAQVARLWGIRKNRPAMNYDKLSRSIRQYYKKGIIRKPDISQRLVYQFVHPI
Summed up:
as §1

In another assay the target is T7, ETV7 (Homo sapiens, UniProt Q9Y603 1-341).
T7 sequence: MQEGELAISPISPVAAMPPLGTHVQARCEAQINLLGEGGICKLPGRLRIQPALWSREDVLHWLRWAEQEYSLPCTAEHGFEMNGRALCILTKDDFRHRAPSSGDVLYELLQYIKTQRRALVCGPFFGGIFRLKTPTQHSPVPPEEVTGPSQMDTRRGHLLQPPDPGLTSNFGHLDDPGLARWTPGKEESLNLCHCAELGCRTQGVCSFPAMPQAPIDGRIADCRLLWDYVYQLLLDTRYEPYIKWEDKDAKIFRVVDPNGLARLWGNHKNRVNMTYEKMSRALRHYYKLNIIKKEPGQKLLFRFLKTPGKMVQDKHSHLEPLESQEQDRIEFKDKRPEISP
Put shortly:
as §1

Another assay concerns the target T8, ETV3 (Homo sapiens, UniProt P41162-2 1-143).
T8 sequence: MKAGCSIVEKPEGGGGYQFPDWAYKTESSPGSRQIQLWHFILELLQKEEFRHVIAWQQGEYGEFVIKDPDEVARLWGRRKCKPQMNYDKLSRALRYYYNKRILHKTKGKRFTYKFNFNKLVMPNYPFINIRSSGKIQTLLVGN
Summed up:
as §1

The next assay addresses ETV6 (Homo sapiens, UniProt P41212 1-452). Summed up:
as §1

ETV1, sequence (P50549 whole entry): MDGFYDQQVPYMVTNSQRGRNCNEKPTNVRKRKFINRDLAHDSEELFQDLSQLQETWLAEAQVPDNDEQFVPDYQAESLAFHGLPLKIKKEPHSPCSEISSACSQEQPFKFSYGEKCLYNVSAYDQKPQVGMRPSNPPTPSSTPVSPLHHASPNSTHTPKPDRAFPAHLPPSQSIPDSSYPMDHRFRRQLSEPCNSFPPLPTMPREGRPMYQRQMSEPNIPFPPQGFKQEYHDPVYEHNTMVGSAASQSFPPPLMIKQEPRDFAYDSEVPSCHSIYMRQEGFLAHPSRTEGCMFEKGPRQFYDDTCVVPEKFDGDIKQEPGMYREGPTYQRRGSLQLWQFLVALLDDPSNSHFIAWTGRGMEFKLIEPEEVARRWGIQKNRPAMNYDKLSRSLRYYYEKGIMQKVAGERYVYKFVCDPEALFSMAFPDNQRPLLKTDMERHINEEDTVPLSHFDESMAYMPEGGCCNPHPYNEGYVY
ETV6, sequence (P41212 whole entry): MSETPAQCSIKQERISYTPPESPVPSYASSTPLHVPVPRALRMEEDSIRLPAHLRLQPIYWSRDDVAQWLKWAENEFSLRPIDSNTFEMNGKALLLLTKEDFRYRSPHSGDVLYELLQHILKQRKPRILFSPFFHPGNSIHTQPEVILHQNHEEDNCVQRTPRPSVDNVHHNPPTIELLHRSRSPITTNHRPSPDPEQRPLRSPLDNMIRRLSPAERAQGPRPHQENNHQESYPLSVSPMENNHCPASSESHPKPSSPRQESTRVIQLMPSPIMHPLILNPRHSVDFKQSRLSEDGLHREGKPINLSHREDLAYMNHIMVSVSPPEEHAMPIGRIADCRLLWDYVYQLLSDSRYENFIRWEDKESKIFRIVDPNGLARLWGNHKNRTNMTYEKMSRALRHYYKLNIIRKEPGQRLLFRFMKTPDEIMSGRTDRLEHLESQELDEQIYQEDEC

Turning to GTTGAC, the binding signal with ELK4 is 1.25 fold enrichment (6-mer frequency, TF over GST control); in the assay with ETV2, 1.07 fold enrichment (6-mer frequency, TF over GST control); in the assay with ETV1 it was 1.06 fold enrichment (6-mer frequency, TF over GST control); with ERF, 1.43 fold enrichment (6-mer frequency, TF over GST control); with ETV3L, 1.19 fold enrichment (6-mer frequency, TF over GST control); with ETS2, 1.17 fold enrichment (6-mer frequency, TF over GST control). Further, the binding signal in the assay with SPDEF is 1.07 fold enrichment (6-mer frequency, TF over GST control); with ETV7, 1.19 fold enrichment (6-mer frequency, TF over GST control); with ETV3 it was 1.04 fold enrichment (6-mer frequency, TF over GST control); with ETV6 it was 1.21 fold enrichment (6-mer frequency, TF over GST control).
